For three compounds, composite z-score and z-score results are on record in PubChem BioAssay.

Active and inactive are the calls of the source.

Test [1] is described as follows: binders of probe aFSTL3 on microarray, primary screen, stem cell growth factor project, biochemical, small-molecule microarray, fluorescence 635/667 (AID 1064).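 Note: measures binding of the biotinylated anti-FSTL3 antibody to printed compounds.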 As to conditions: higher = more signal.
Test [2] can be described thus: binders from COS7 lysate, DM2A8 probe, primary screen, torsin A project, cell lysate, small-molecule microarray, fluorescence 635/667 (AID 1065). The settings on record: higher = more signal, COS7 lysate expressing mutant human TOR1A.
Test [3] is described as follows: binders of probe aFGF2 on microarray, primary screen, stem cell growth factor project, biochemical, small-molecule microarray, fluorescence 635/667 (AID 1067).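 Note: measures binding of biotinylated aFGF2 protein to printed compounds on slides; z-score merges feature fluorescence and signal-to-noise across triplicate slides.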 As to conditions: higher = more signal.
The nature of test [4]: binders of probe aFGF10 on microarray, primary screen, stem cell growth factor project, biochemical, small-molecule microarray, fluorescence 635/667 (AID 1071).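 Note: score merges 667 nm spot intensity and signal to noise from triplicate slides.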 The settings on record: higher = more signal.
The target of test [5] is Neurogenic locus notch homolog protein 2 (Homo sapiens) (UniProt Q04721). Description: Notch2 binders on small-molecule microarrays, primary screen, biochemical, small-molecule microarray, 635 nm fluorescence, stem cell growth factors (AID 1073). As to conditions: Notch2 binding, higher = more signal.
Chain of Neurogenic locus notch homolog protein 2 (Homo sapiens) (Q04721 whole entry, looked up, canonical isoform): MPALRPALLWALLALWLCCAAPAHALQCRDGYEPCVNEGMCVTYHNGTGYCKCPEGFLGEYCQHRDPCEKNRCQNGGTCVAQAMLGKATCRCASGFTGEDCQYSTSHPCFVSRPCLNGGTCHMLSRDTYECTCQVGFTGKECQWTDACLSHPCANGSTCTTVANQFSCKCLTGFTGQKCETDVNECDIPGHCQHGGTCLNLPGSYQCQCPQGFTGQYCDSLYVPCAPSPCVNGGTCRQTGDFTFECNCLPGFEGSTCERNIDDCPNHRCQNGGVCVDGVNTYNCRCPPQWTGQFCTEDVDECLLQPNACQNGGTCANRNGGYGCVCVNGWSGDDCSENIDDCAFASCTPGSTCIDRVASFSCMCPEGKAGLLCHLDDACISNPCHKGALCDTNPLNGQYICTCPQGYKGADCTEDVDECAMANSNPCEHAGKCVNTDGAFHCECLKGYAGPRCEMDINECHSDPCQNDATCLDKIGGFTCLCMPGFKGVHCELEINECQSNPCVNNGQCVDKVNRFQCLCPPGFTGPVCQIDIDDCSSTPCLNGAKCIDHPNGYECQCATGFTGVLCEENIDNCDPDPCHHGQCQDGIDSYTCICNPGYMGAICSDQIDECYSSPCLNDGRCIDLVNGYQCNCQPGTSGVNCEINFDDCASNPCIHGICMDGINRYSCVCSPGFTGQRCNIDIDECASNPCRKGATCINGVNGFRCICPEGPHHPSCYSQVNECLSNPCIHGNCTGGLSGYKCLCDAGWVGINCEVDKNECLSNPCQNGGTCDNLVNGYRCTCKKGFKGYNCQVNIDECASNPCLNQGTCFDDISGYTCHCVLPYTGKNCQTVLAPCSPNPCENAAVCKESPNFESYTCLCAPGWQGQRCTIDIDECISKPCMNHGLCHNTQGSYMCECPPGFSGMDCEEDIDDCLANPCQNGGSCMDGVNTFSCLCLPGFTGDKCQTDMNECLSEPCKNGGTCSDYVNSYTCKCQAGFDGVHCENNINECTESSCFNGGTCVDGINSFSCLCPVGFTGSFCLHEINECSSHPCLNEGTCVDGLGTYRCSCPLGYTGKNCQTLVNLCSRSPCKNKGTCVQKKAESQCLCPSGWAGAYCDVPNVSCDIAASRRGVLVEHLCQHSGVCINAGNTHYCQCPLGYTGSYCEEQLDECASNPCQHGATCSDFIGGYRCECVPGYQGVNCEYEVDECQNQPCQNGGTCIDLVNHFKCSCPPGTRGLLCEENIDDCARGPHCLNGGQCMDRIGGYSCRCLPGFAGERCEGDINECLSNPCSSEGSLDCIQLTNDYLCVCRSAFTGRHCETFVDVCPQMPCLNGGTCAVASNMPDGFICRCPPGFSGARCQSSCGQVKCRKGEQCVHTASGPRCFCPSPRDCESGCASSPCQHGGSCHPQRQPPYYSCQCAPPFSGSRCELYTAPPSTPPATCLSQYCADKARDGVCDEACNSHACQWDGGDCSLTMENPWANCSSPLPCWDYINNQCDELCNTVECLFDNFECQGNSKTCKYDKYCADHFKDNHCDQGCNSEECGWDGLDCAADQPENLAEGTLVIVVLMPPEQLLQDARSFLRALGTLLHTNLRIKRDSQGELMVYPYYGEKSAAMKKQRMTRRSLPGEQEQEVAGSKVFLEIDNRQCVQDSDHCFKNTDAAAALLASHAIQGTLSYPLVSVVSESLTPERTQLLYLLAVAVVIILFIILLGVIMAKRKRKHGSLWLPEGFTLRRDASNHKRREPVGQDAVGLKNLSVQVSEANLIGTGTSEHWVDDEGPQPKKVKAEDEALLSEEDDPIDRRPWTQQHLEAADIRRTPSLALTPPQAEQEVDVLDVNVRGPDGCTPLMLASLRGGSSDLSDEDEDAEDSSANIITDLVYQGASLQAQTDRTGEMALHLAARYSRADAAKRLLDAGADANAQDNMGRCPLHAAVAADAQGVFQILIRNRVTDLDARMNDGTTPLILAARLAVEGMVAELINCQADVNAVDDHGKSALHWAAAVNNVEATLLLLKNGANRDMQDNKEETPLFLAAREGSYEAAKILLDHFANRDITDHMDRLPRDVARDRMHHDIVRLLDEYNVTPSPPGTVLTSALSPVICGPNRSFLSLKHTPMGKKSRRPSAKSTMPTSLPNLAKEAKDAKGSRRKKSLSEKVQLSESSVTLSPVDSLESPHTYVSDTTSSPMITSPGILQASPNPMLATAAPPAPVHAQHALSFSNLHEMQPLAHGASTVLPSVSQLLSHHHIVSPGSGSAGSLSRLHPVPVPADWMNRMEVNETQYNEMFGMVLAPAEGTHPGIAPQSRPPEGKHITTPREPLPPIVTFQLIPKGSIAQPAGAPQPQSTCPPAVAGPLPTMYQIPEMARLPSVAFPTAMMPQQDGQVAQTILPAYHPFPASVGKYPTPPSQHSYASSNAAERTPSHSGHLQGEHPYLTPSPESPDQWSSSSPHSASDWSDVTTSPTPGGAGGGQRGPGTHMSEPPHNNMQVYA
Test [6] concerns the target Pro-neuregulin-1, membrane-bound isoform (Homo sapiens) (UniProt Q02297). Kind of test: NRG1 binders on small-molecule microarrays, primary screen, psychiatric disease protein project, biochemical, small-molecule microarray, fluorescence 635/667 (AID 1075).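 Note: score combines 667 nm spot fluorescence with signal to noise.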 The settings on record: NRG1 binding, 635 nm fluorescence, higher = more signal.
Test [7] relates to Neuregulin-1 EGF-like domain. Description: binders of neuregulin-1 EGF-like domain, primary screen, biochemical, small-molecule microarray, 635 nm fluorescence (AID 1081).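 Note: binding of the protein to compounds printed on small-molecule microarray slides.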 As to conditions: small-molecule microarray binding, higher = more signal.
Test [8] in a line: FRG1 promoter luciferase signal modulators, primary screen, FRG1 inhibition for FSHD, cell-based, C2C12 myotubes, firefly/Renilla luciferase, luminescence (AID 1084). As to conditions: higher = more signal, called active from +8 up or from −8 down.
Test [9] in a line: binders of probe aFST on microarray, primary screen, stem cell growth factor project, biochemical, small-molecule microarray, fluorescence 635/667 (AID 1086).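 Note: score merges 667 nm fluorescence with signal-to-noise of each printed compound spot.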 As to conditions: higher = more signal.
Test [10] can be described thus: binders of probe aHhip on microarray, primary screen, stem cell growth factor project, biochemical, small-molecule microarray, fluorescence 635/667 (AID 1087).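 Note: score merges spot fluorescence at 667nm with spot signal to noise ratio.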 As to conditions: higher = more signal.
Test [11] deals with PRMT1 (protein arginine N-methyltransferase 1). Description: PRMT1 binders on small-molecule microarrays, primary screen, biochemical, small-molecule microarray, 635 nm fluorescence (AID 1088).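 Note: binding of Prmt1 protein to compounds spotted on small-molecule microarray slides.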 The settings on record: small-molecule microarray binding, higher = more signal.
Test [12] is described as follows: yeast growth modulation, basal conditions, primary screen, YJM789 clinical isolate, OD600, 24 h (AID 1089).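 Note: growth of clinical yeast isolate S. cerevisiae YJM 789 seeded 1000 cells per well; test concentration not given here.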 As to conditions: S. cerevisiae YJM789 growth, higher = more signal, called active from +8 up or from −8 down.
The nature of test [13]: fission yeast growth modulation, primary screen, strain 972, OD600, 24 h, no modulator (AID 1090).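 Note: basal condition with compound alone and no growth modifier present; test concentration not given here.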 As to conditions: S. pombe 972 growth, higher = more signal, called active from +8 up or from −8 down.
Test [14] is described as follows: S. cerevisiae growth modulation with rapamycin, primary screen, strain BY4716, OD600, 96 h (AID 1091). Note: test concentration not given here. The settings on record: higher = more signal, called active from +8 up or from −8 down.
The target in test [15] is Torsin-1A-interacting protein 2 (Homo sapiens) (UniProt Q8NFQ8). Kind of test: LULL1 binders on small-molecule microarray, primary screen, cell lysate, human LULL1 lysate, 635/667 nm fluorescence (AID 1092).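 Note: probe is lysate of COS7 cells overexpressing human LULL1; score merges per-feature 667 nm fluorescence with signal-to-noise.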 As to conditions: hLULL1 lysate binding, 635 nm fluorescence, higher = more signal.
Test [16] in a line: E. coli growth modulation, two-sided OD650, primary screen, E. coli filamentation project, strain DRC41, 24 h (AID 1093).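 Note: MC1000 strain lacking acrAB efflux and sulA so SOS filamentation is blocked; test concentration not given here.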 As to conditions: OD650, 24 h, higher = more signal, called active from +8 up or from −8 down.
Test [17] can be described thus: small-molecule microarray binders of probe aLefty2, primary screen, biochemical, biotinylated probe, 635/667 nm fluorescence (AID 1094).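 Note: score merges spot fluorescence near 667 nm with spot signal-to-noise ratio.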 The settings on record: higher = more signal.
For test [18], the system named is Noggin (protein binding on small-molecule microarray). Kind of test: Noggin binders on small-molecule microarray, primary screen, biochemical, 635/667 nm fluorescence (AID 1095).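 Note: score merges 667 nm feature fluorescence with signal to noise over triplicate slides.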 As to conditions: 635 nm fluorescence, higher = more signal.
Test [19] concerns the target Neurogenic locus notch homolog protein 3 (Homo sapiens) (UniProt Q9UM47). Description: NOTCH3 binders on small-molecule microarray, primary screen, biochemical, 635/667 nm fluorescence (AID 1096). As to conditions: NOTCH3 binding, 635 nm fluorescence, higher = more signal.
A short description of test [20]: small-molecule microarray binders of probe aEGFR, primary screen, biochemical, biotinylated probe, 635/667 nm fluorescence (AID 1097).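 Note: probe is a biotinylated anti-EGFR antibody binding compounds printed on slides; score combines fluorescence near 667 nm and signal to noise of each spot.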 The settings on record: higher = more signal.

Chain of Neurogenic locus notch homolog protein 3 (Homo sapiens) (Q9UM47 whole entry, looked up): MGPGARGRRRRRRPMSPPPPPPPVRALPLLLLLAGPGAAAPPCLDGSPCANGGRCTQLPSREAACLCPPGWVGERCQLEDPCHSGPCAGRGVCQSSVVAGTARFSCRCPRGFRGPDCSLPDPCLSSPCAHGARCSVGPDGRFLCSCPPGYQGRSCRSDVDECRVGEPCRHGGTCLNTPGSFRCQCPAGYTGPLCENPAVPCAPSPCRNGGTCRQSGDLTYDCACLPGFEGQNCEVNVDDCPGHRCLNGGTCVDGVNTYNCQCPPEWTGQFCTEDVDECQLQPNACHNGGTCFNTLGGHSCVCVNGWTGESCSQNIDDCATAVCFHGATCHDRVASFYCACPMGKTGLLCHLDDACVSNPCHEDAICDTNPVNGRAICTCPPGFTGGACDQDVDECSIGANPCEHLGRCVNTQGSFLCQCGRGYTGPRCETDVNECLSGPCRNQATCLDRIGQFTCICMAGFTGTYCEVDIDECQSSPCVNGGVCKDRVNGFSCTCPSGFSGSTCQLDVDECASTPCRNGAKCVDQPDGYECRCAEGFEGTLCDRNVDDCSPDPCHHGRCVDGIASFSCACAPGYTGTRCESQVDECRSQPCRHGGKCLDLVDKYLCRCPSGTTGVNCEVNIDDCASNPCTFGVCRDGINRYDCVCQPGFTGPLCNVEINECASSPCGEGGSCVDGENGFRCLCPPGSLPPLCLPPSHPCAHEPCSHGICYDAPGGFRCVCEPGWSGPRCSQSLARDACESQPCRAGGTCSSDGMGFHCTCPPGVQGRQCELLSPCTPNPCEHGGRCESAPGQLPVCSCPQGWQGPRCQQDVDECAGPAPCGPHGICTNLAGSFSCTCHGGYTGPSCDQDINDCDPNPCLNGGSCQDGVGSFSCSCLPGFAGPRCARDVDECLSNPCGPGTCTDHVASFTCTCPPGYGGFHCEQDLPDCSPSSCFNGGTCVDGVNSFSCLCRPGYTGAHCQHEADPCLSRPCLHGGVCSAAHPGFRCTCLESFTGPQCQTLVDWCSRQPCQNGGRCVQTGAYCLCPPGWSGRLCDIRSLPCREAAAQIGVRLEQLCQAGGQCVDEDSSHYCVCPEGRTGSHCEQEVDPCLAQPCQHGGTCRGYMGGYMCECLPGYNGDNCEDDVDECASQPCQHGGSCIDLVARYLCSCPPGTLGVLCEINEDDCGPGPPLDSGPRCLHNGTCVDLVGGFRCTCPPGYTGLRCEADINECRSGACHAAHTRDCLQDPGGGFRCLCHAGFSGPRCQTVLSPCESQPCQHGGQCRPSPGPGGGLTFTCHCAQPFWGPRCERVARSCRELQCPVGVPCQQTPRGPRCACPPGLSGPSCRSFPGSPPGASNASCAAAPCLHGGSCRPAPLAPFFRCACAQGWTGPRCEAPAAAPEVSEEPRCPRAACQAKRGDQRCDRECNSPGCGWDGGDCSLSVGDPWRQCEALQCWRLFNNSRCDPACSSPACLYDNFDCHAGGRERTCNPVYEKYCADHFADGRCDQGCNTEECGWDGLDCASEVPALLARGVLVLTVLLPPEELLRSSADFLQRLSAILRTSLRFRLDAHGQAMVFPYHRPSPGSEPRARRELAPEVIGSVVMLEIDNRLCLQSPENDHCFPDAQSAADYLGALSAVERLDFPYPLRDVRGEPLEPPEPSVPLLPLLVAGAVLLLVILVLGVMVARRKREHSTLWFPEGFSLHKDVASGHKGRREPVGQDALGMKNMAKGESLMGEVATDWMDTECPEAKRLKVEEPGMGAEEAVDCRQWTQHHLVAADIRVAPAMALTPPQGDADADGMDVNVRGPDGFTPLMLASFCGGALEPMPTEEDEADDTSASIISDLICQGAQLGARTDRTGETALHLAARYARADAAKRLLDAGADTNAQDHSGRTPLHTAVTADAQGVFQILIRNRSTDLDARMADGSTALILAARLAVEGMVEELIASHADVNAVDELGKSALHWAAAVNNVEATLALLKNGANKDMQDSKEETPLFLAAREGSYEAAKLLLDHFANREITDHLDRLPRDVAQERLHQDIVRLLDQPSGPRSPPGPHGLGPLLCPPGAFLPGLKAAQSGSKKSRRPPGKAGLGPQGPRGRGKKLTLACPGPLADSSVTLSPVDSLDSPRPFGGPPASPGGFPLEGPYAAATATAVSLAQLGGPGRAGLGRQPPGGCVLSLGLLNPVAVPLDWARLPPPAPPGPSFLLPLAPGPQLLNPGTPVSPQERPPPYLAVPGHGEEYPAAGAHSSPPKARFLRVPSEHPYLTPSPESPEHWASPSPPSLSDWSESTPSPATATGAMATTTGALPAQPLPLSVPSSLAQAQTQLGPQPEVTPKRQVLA

Regarding `COCCOC(=O)N1C(=O)[C@@]2(c3cc(C#Cc4ccc(OC)cc4)ccc31)[C@H](C(N)=O)[C@H]1C(=O)O[C@H](c3ccccc3)[C@H](c3ccccc3)N1[C@@H]2c1ccc(OCCO)cc1`, the composite z-score is -0.358 in [1]; 0.562 in test [2]; 0.0014 in test [3]; 0.62 in test [4]; 1.17 in [5]; 0.869 in test [6]. The composite z-score in [7] was 1.28; in test [9], 0.512; in [10], -0.251; in test [11], 1.53; in [15], 2.75; in test [17] it was -0.0757. Also, the figures for the composite z-score in test [18], in [19] and in test [20] were 1.43, 1.07 and 0.0251, respectively. The z-score is 0.574 (inactive) in test [8]; 2.17 (inactive) in test [12]; 0.719 (inactive) in test [13]; 4.88 (inactive) in test [14]; 1.31 (inactive) in test [16].

Consider `C=CCC(OC(C)=O)[C@@H]1[C@@H](N(Cc2ccc(-c3cccc(C(F)(F)F)c3)o2)C(=O)c2cccc3ccccc23)c2cc(OCCCO)ccc2N1C(=O)c1ccc(-c2ccccc2)cc1` (stereo not given in full), for which the composite z-score was -0.188 in test [1]; 0.0536 in test [2]; -0.12 in test [3]; -0.212 in [4]; -0.628 in test [5]; 0.0252 in [6]. The composite z-score in test [7] is -0.908; in test [9], 0.123; in test [10], 0.0749; in [11], -0.496; in test [15], -0.94; in test [17] it was -0.0785. Besides, the composite z-score in test [18] is 1.06; in test [19] it was -0.358; in [20] it was -0.099. Moreover, the z-score in test [8] was -0.579 (inactive); in [12] it was 0.0476 (inactive); in test [13], 0.0758 (inactive); in test [14], -0.0038 (inactive); in [16] it was -0.993 (inactive).

On to `COC(=O)C(CC#Cc1ccc2c(c1)[C@]1(C(=O)N2)[C@H](C(=O)N2CCc3cc(OC)c(OC)cc3C2)[C@H]2C(=O)O[C@H](c3ccccc3)[C@H](c3ccccc3)N2[C@@H]1c1ccc(O)cc1)C(=O)OC`, for which the composite z-score worked out at 0.145 in test [1]; 0.305 in test [2]; 0.0276 in test [3]; 0.734 in test [4]; 1.32 in test [5]; 1.69 in test [6]. Further, the composite z-score was found to be 1.35 in [7]; 0.288 in test [9]; 0.644 in test [10]; 1.48 in test [11]; 2.83 in test [15]; 0.157 in test [17]. Also, the composite z-score is 1.88 in test [18], 1.09 in [19] and 0.404 in [20]. In addition, the z-score is 1.77 (inactive) in test [8]; 2.78 (inactive) in [12]; 0.355 (inactive) in [13]; 2.62 (inactive) in test [14]; 2.04 (inactive) in test [16].
